Sampled rows, rich in hits. Any-hit rate of the full collection: about 28%.
CYP2C9 inhib: blockers of cytochrome P450 2C9 activity – biochemical, luminescence, ADME assay, primary screen. P11712. CYP2C9 Supersomes, luciferin-H conversion. inhibition, % at 5 µM. 20% of 96,000 active. AID 777, 2007;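 active means blocking of liver enzyme CYP2C9 beyond about 50% at 5 µM, limit read from the data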
PTK2B oligo ant: antagonists of Pyk2 self-association, primary screen, Q293 cells, FERM NanoBiT luminescence, HTS | Protein-tyrosine kinase 2-beta (Homo sapiens), Q14289 | stronger effect = lower value | z-score (the deposit names both 25 µM and 10 µM) | 0.83% of 99,000 active | AID 1347419, 2020;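 active means Z-score of -3 or lower, scaled per plate to the spread of control and sample wells; inactive means z-score above -3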;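 further: negative z-score means lost luminescence so less FERM oligomerization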
CYP2C9 act: human CYP2C9 activators, primary screen, biochemical, luminescence | recombinant CYP2C9, luciferin-H conversion; stronger effect = higher value; factor 1 = untreated enzyme, 0 = blocked | activation factor at 5 µM | 1.4% of 96,000 active | AID 1024, 2008 | Cytochrome P450 2C9 (Homo sapiens), P11712;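 active means activation factor of 2 or more for CYP2C9 at a 5 µM dose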
CYP2C19 inhib: blockers of cytochrome P450 2C19 activity – biochemical, luminescence, ADME assay, primary screen | P33261 | CYP2C19 Supersomes, luciferin-H EGE luminescence, 30 min | inhibition, % at 5 µM | 21% of 96,000 active | AID 778, 2007;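 active means CYP2C19 inhibition above a set limit at 5 µM in the primary screen, cut at about 50% in these data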
Target sequence (P33261 whole entry, looked up): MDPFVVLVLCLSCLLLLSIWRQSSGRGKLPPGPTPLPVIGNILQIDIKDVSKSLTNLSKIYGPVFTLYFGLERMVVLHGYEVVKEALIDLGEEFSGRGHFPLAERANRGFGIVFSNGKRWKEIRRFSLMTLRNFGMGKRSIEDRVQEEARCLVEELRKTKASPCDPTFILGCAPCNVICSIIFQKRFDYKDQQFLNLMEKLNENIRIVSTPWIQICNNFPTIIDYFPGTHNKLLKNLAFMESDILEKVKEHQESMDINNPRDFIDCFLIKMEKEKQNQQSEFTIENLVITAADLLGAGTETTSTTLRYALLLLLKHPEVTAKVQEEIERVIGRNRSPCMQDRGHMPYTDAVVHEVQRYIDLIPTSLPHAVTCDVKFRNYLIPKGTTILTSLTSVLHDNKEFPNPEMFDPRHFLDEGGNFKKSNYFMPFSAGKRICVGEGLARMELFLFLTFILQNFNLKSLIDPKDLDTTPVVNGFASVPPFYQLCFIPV
CYP2C19 activ: human CYP2C19 activators, primary screen, biochemical, luminescence | Cytochrome P450 2C19 (Homo sapiens), P33261 | recombinant CYP2C19, luciferin-H EGE luminescence; stronger effect = higher value; 0 = fully inhibited enzyme, 1 = untreated enzyme | activation factor at 5 µM | 96,000 tested, under 10 active;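 active means activation factor of at least 2 at 5 µM in the primary screen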
Hits are given with their value; i = inactive; nt = no result given.

SMILES	CYP2C9 inhib	PTK2B oligo ant	CYP2C9 act	CYP2C19 inhib	CYP2C19 activ
Cc1ccc2nc(SC(C(=O)Nc3ccc(F)cc3)c3ccccc3)[nH]c2c1 (stereo unspecified)	nt	i	nt	nt	nt
N#CC1=C(S)N=C(N)C(c2nc(-c3ccccc3)cs2)C12CCCC2 (stereo unspecified)	98.4	i	i	86.3	i
Cc1ccc(-n2c(C)cc(C(=S)N3CCOCC3)c2C)cc1C	i	i	i	86.7	i
O=C(NCCc1ccc(Cl)cc1)C1CCN(C(=O)c2sccc2-n2cccc2)CC1	52.2	i	i	i	i
CCOCCOC(=O)c1ccc(-n2cncn2)nc1	i	i	i	61	i
CC(OC(=O)c1ccco1)C(=O)NCc1cccs1 (stereo unspecified)	nt	i	nt	nt	nt
O=C(O)CCCc1nc2ccccc2s1	i	i	i	55	i
CSc1nc2ccc(NC(=O)C3CC(=O)N(Cc4ccccc4)C3)cc2s1 (stereo unspecified)	i	i	i	i	i
Cc1nc(SCC(=O)OCc2ccccc2)c2c(=O)n(C)c(=O)n(C)c2n1	i	nt	i	i	i
Cc1cc(N2C(=O)C3C4c5ccccc5C(c5ccccc54)C3C2=O)no1 (stereo unspecified)	59.2	i	i	80.0	i
O=C(NCC1CCCO1)c1cnn2c1NC(c1ccccc1)CC2C(F)(F)F (stereo unspecified)	i	i	i	i	i
Cc1ccc(C)c(NS(=O)(=O)c2ccc(NC(=O)c3ccco3)cc2)c1	nt	i	nt	nt	nt
CN1CC[n+]2cnc3ccccc3c21	i	i	i	i	i
CCOc1ccccc1NC(=O)N1CCCC1C(=O)Nc1ccc(NC(C)=O)cc1 (stereo unspecified)	i	i	i	i	i
COc1cccc(NC(=O)CSc2ncnc3c2cnn3Cc2ccccc2)c1	i	i	i	i	i
COC(=O)c1oc2c(c1C)C1(CCC2)SCCS1	i	i	i	i	i
CCOc1ccc(C(C)NC(=O)Nc2ccccc2C(=O)OC)cc1 (stereo unspecified)	i	i	i	70	i
C=CCc1ccccc1OCC(O)CN(CC)CC (stereo unspecified)	i	i	i	i	i
CCCn1c(Nc2ccccc2C)nc2ccccc21	nt	i	nt	nt	nt
CCCC(C)C(=O)Nc1nc(C)c(-c2csc(Nc3ccccc3OC)n2)s1 (stereo unspecified)	74	nt	i	i	i
COc1ccccc1Nc1nc(N)nc(CSc2ncccn2)n1	i	i	i	i	i
CCCCn1nnnc1NCc1cccc(OC)c1OC	62	i	i	85	i
c1cncc(-c2nc(N3CCOCC3)c3ccccc3n2)c1	66.0	i	i	i	i
O=C(CCCn1c(SCC(=O)NCC2CCCO2)nc2ccccc2c1=O)NCC1CCCO1 (stereo unspecified)	i	i	i	i	i
N#CC(c1ccc(O)cc1)N1CCOCC1 (stereo unspecified)	nt	i	nt	nt	nt
SMILES	CYP2C9 inhib	PTK2B oligo ant	CYP2C9 act	CYP2C19 inhib	CYP2C19 activ
CCOC(=O)c1cc2sccc2n1CC(=O)Nc1ccc(OC)cc1	i	i	i	i	i
CCCN1CN(Cc2ccco2)c2nc3ccccc3n2C1	i	i	i	i	i
COc1cc(C2c3c(oc4cc(C)c(C)cc4c3=O)C(=O)N2c2cc(C)ccn2)ccc1O (stereo unspecified)	i	i	i	i	i
Cc1ccc(-c2nnc(Cc3ccc(Cl)cc3)o2)cc1	i	nt	i	i	i
COCCn1c(C)cc(C(=O)CSc2ccc(NC(C)=O)cc2)c1C	i	i	i	93	i
Cc1ccc(NS(=O)(=O)c2cc(C(=O)NCCSC3CCCCC3)ccc2C)cc1	53.5	i	i	i	i
CN(C)c1nc2ccc(OCCN3CCCCC3)cc2s1	i	i	i	i	i
O=C(c1ccco1)N1CCN(c2ncnc3c2oc2ccccc23)CC1	i	i	i	61.5	i
CC(NC(=O)CCOc1ccccc1)c1ccccc1 (stereo unspecified)	i	i	i	94.9	i
CCOC(=O)C1CCCN(C(=O)CSc2nccn2C)C1 (stereo unspecified)	i	i	i	55.3	i
O=C(CN1C(=O)CCSc2ccccc21)Nc1ccc2c(c1)OCCO2	i	i	i	i	i
CC1=NN(C(=O)c2ccc(Cn3nc(C)cc3C)o2)C(O)(C(F)(F)F)C1 (stereo unspecified)	i	i	i	i	i
Cc1c(CNC(=O)c2cnn3c2NC(c2ccc(Br)cc2)CC3C(F)(F)F)cnn1C (stereo unspecified)	67	i	i	i	i
O=C(COC(=O)[C@H](Cc1c[nH]c2ccccc12)NC(=O)c1cccs1)NCc1ccccc1	nt	i	nt	nt	nt
Cc1noc(/C=C/c2ccco2)c1S(=O)(=O)N1CCC(C(=O)N(C)Cc2ccccc2)CC1	76.2	i	i	i	i
CCOC(=O)C1=C(C)OC(N)=C(C#N)C1c1cc(Cl)c(OCC(N)=O)c(OC)c1 (stereo unspecified)	89	i	i	i	i
CC1CN(C(=O)CSc2nc(-c3ccccc3)cs2)CC(C)O1 (stereo unspecified)	i	i	i	93	i
CS(C)(=O)=NS(=O)(=O)c1ccc(Cl)cc1	i	i	i	i	i
O=C(COC(=O)c1ccccc1Nc1ccccc1)c1ccccc1	56.9	i	i	i	i
COc1ccc(C(=O)N2CCCC(c3nc(-c4cccs4)no3)C2)cc1 (stereo unspecified)	73.8	i	i	83.6	i
COc1ccc(NC(=O)COC(=O)c2c3c(nc4ccccc24)CCCC3)cc1Cl	i	-4.6	i	i	i
COc1ccc2nc(NC(=S)N(C)C)sc2c1	94	i	i	99	i
Cn1c(=O)c2c(nc(NC3CCCCC3)n2CC(O)COc2ccccc2)n(C)c1=O (stereo unspecified)	52.2	i	i	i	i
CCc1cc2cc(C(=O)N3CCN(c4ccccc4)CC3)sc2s1	62.7	i	i	i	i
CCOC(=O)c1oc2cccc(OCC(O)CNC(C)C)c2c1C (stereo unspecified)	i	i	i	70	i
Cc1ccccc1Oc1ccc(S(=O)(=O)NCCC(=O)O)cc1	i	-3.5	i	i	i
NC(=O)CSc1ncnc2c1oc1ccccc12	i	nt	i	i	i
COc1ccc(CN2CCn3ncc(C(=O)Nc4cccc(C)c4)c3C2=O)cc1	i	i	i	i	i
O=C(NCCO)C1(c2ccc(Cl)cc2)CCCC1	i	i	i	i	i
Clc1cccc(Cl)c1Cn1cnc2c(N3CCCCCC3)ncnc21	i	-3.41	i	i	i
